Test results published in PubChem BioAssay.

Experiment: JC-1 mitochondrial potential readout, lung cancer cells – cell-based, A549, JC-1 fluorescence, basal, 24 h, 100 nL, profiling panel (AID 1138);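 also: A549 lung adenocarcinoma cells under basal conditions with no added stimulus; test concentration not given here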
Details: higher = more signal

SMILES	z-score
COCC(=C=CC[C@@H](O)c1ccc(CO)o1)CCO	-0.0212
CC(C)N1C(=O)c2ccccc2[C@@H](C(=O)NCCCN(C)C)[C@@H]1c1ccc(CO)cc1	-0.864
C=C[C@@H](COC(C)=O)N(Cc1ccc([N+](=O)[O-])cc1)S(=O)(=O)c1ccc(Br)cc1	1.6
CC(C)C(=C=CC[C@@H](O)c1ccccc1OCCO)C[C@@H](O)c1ccccn1	1.43
C=CCNC(=O)[C@@H]1[C@H]2C(=O)O[C@H](c3ccccc3)[C@H](c3ccccc3)N2[C@H](c2ccc(O)cc2)[C@@]12C(=O)N(C(=O)OCCOC)c1ccccc12	-0.595
CC(C)(C)OC(=O)CC[C@@]1(C(=O)NCCN2CCOCC2)N=C(c2ccc(OCCCO)cc2)O[C@@H]1c1ccccc1	1.59
N#Cc1ccc(NN2C(C(O)C3CCCCC3)C=CC3C(=O)N(c4ccccc4)C(=O)C32)cc1 (stereo unspecified)	-0.309
C=CCN1C(=O)[C@]2(O[C@H](CCO)[C@@H]([Si](C)(C)c3ccc(OC)cc3)[C@@H]2C)c2cc(NC(=O)[C@H](C)O)ccc21	0.388
O=C1O[C@H](c2ccccc2)[C@H](c2ccccc2)N2[C@H]1[C@@H](C(=O)N1CCN(c3ncccn3)CC1)[C@]1(C(=O)Nc3ccccc31)[C@H]2c1ccc(OCCO)cc1	-0.442
O=C1OCCC/C=C\[C@H]2OC34C=CCN(Cn5nnc6ccccc65)C(=O)[C@H]3N(CCCCCO)C(=O)[C@@H]4C12 (stereo partly specified)	0.248
COc1cc2c(cc1OC)CN(C(=O)[C@@H]1[C@H]3C(=O)O[C@H](c4ccccc4)[C@H](c4ccccc4)N3[C@H](c3ccccc3OCCO)[C@@]13C(=O)Nc1ccc(C#CCNC(N)=O)cc13)CC2	-0.864
